In the library only some 21% were active in any assay of this set; here they are far more common.
DT40 TDP1 no CPT: qHTS for Inhibitors of human tyrosyl-DNA phosphodiesterase 1 (TDP1): qHTS in cells in absence of CPT. Potency, µM (top dose mostly 46.2 µM), without a hit: top-dose activity change, negative = growth inhibition, most hits filed as inhibitors. AID 686978, 2013. DT40 Tdp1-/- hTDP1 cells, no CPT, ATP luminescence, 48 h. actives 15% (n = 420,000); further: potency means the concentration at half of the fitted maximal effect; nearly all actives have a fitted effect of over 55% in size
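Readout: luminescence from CellTiter-Glo after 30 min in the dark at RT. Cells: DT40 Tdp1-/- with stable hTDP1, 400/well. Exposure: compounds alone, ≥48 hr, 37 °C.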
IL1B secr inh: inflammasome signaling inhibition, IL-1 beta readout; THP-1 LPS/ATP IL-1B secretion, AlphaLISA, 16 h; stronger effect = lower value; activity change, % at 57.5 µM; actives 4.7% (n = 360,000); AID 743279; in the data active means activity change below about -50%; inconclusive means mostly about -30% to -49%
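Secreted IL-1B measured by AlphaLISA bead assay after 16 h compound exposure of THP-1 cells; compounds (final up to 57.5 uM) added 1 h before LPS (250 ng/mL) and ATP (1.25 mM) stimulation; lower signal means less secretion.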
TDP1 cell CPT: growth inhibition of DT40 Tdp1-/-;hTDP1 cells with camptothecin (screen for TDP1 inhibitors). Potency, µM (doses to about 46.2 µM), inactives show at the top dose activity change, negative = growth inhibition, usual class: inhibitors. chicken DT40 Tdp1-/-;hTDP1 cells + 20 nM CPT, ATP luminescence, 48 h. actives 12% (n = 420,000). AID 686979; further: potency means the concentration at half of the fitted maximal effect; nearly all actives have a fitted effect of over 55% in size
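Cell growth measured by CellTiter-Glo luminescence after a minimum 48 h, 37 C compound exposure with 20 nM CPT in Tdp1-knockout DT40 cells stably expressing hTDP1, seeded 400/well; qHTS titration format.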
RORgamma inh: inhibitors of mouse ROR gamma transcriptional activity | P51450 | Drosophila S2 Gal4-RORgamma UAS-luciferase reporter, 20 h | Potency, µM (series often up to 53.6 µM), for inactives: at the highest dose activity change, negative = inhibition, usual class: inhibitors | actives 5.4% (n = 310,000) | AID 2551; further: potency means the concentration at half of the fitted maximal effect; nearly all actives have a fitted effect of over 60% in size
Target sequence (P51450 whole entry, looked up, the tested form may be a part): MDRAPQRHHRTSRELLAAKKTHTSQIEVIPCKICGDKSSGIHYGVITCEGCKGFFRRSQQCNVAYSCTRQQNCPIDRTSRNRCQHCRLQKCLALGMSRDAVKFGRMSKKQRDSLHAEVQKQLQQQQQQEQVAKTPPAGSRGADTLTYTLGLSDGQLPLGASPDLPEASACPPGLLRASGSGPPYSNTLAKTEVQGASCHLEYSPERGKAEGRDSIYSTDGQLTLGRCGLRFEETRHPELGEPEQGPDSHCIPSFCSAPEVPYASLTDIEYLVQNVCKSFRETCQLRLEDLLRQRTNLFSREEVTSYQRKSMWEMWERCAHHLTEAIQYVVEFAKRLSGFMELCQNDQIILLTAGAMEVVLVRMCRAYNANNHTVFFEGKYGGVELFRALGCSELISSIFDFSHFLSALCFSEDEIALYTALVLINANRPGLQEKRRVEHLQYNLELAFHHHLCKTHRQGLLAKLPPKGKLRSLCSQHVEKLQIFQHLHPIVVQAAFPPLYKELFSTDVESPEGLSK
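Read-out: Photinus luciferase luminescence; inhibitors lower reporter signal. Insect Schneider cells with Gal4-ROR gamma fusion under metallothionein promoter, UAS reporter; 700 uM final copper sulfate induction, 20 hr, ambient temperature.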
Gal4-VP16 FLuc: Gal4-VP16 reporter inhibition counter-screen; AID 2546; Drosophila S2 Gal4-VP16 UAS-luciferase, luminescence, 20 h; Potency, µM (titrated, usually from 53.6 µM), for inactives: top-dose activity, negative = inhibition, actives largely listed as inhibitors; actives 3.5% (n = 310,000);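 further: Gal4-VP16 expression switched on by copper sulfate through the metallothionein promoter; potency means the concentration at half of the fitted maximal effect; nearly all actives have a fitted effect of over 50% in size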
ELG1 DNA repair: ELG1-dependent DNA repair inhibition; HEK293T ELG1-luciferase reporter, luminescence, 16 h; DNA damage induced by 5-fluorouridine; actives 2.3% (n = 330,000); Potency, µM (top dose mostly 46.1 µM), for the others: top-dose activity change, negative = inhibition, actives largely listed as inhibitors; further: potency means the concentration at half of the fitted maximal effect; nearly all actives have a fitted effect of over 55% in size
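DMSO vehicle served as the neutral condition. Each well held 2,000 cells given 5-fluorouridine plus compound; after 16 hr at 37 °C/5% CO2, ONE-Glo was added and luciferase measured 30 min later.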
An asterisk follows results filed as active; u = inconclusive; x = not tested or not shown; [ ] = dose if it differs, or a comment. Unless noted, the call rests on the fitted dose curve; in most records, active means well fitted curve in the direction sought with a large enough effect; inconclusive means small, poorly fitted or top-dose-only effect, or another doubt; inactive means no such curve, though single readings can be large; an effect the other way counts as inactive or inconclusive. On the % scale 0 is the no-effect control and ±100 the full control effect.

SMILES	DT40 TDP1 no CPT	IL1B secr inh	TDP1 cell CPT	RORgamma inh	Gal4-VP16 FLuc	ELG1 DNA repair
O=S(=O)(CCSc1ccccn1)c1nc2ccccc2s1	5.2µM*	-106*	2.3µM*	13µM*	u	5%
COC(=O)c1ccc(Cn2nnc3c(=O)[nH]c(C4CCN(S(=O)(=O)c5cc(C)ccc5C)CC4)nc32)cc1	u	18	23µM*	16%	u	3%
O=C(CCc1ccccc1)N[C@@H]1c2ccccc2CC[C@H]1OCc1ccccc1	12µM*	-7	u	x	x	u
CC(=O)NC1=C(NC2CCS(=O)(=O)C2)C(=O)c2ccccc2C1=O (stereo unspecified)	12µM*	22	10µM*	u	18µM*	u
Cc1ccc(CCNC(=O)c2ccc3[nH]c(C)c(C)c3c2)cc1	-22%	x	u	x	x	x
O=S(=O)(c1ccc2ccccc2c1)N1CCN=C1SCc1cccnc1	u	-26	23µM*	-1%	-18%	-15%
C=CCNC(=O)/C(C#N)=C/c1c(C)nn(-c2ccccc2)c1Cl	u	-68*	u	u	13µM*	-21%
Cc1onc(-c2ccccc2)c1C(=O)NCC(=O)Nc1cc(Cl)ccc1Cl	u	u	u	x	x	-5%
COCCCNC(=O)C[C@@H]1C[C@@]2(C(=O)OC)CCCCC=C2N(CCc2ccc(OC)c(OC)c2)C1=O	u	24	-15%	x	x	x
Cc1cc(O)c(C(=O)/C=C/c2ccccc2O)c(=O)o1	29µM*	u	23µM*	-9%	9%	-3%
O=C(COC(=O)/C=C/c1ccc(Cl)cc1)Nc1cccc(S(=O)(=O)NC2=NCCCCC2)c1	-30%	-9	u	x	x	9%
Cc1ncc2c(c1CNC(=O)/C=C/c1cccs1)CCN(C(=O)c1noc3c1CCCC3)C2	-4%	x	15%[9.04 µM]	x	x	x
COc1ccc(NC(=O)N(Cc2cc3cc(OC)ccc3[nH]c2=O)CC2CCCO2)cc1 (stereo unspecified)	u	-26	u	-2%	-8%	10µM*
Cc1ccc2nc(-c3ccc(O)cc3)oc2c1	-21%	-18	-29%	2.5µM*	7.1µM*	u
COc1ccccc1NC(=O)N1c2ccccc2Sc2ccccc21	15µM*	x	15µM*	x	x	x
CCN(CCCNc1ncnc2nc[nH]c12)c1cccc(C)c1	u	40	18µM*	u	-8%	u
Cc1ccc(-c2c(C(=O)N3CCN(c4cccc(C)c4)C(C)C3)oc(=O)c3ccccc23)cc1 (stereo unspecified)	u	x	15µM*	x	x	x
COc1cccc(C(=O)NCC2Cc3cccc(-c4cccnc4)c3O2)c1 (stereo unspecified)	u	x	-12%[9.04 µM]	x	x	x
CCCCn1nnnc1C(c1cc2ccccc2o1)N1CCCC1 (stereo unspecified)	-88%	18	u	x	x	x
CCOc1ccc(NC(=S)N(CCN2CCOCC2)Cc2ccc3c(c2)CCCN3CC)cc1	u	0	u	6.3µM*	u	u
COc1ccc(-n2c(=O)c(-c3ccc(F)c(F)c3)nc3cncnc32)cc1	2%	x	-6%	-1%	-4%	x
COc1cc(NC(=O)Cn2c(=O)n(-c3ccccc3)c(=O)c3c4c(sc32)CCCC4)cc(OC)c1	-28%	x	-6%	x	x	x
CCC(NC(=O)c1ccccc1NC(=O)c1ccco1)C(=O)NNC(=O)c1ccc(OC)cc1 (stereo unspecified)	-46%	-120*	-10%	1%	-7%	14%
O=C(NNC(=O)c1cc(Br)c(Br)s1)c1ccncc1	-4%	-1	-3%	x	x	4%
CC(C)c1nnc(SCC(=O)N2CCN(C(=O)c3ccco3)CC2)n1N	-1%	8	2%	1%	-3%	11%
SMILES	DT40 TDP1 no CPT	IL1B secr inh	TDP1 cell CPT	RORgamma inh	Gal4-VP16 FLuc	ELG1 DNA repair
CC(C)(C)OC(=O)N1CCc2onc(-c3ccc(N)cc3)c2C1=O	-29%	6	-8%	x	x	x
COc1ccc(/C=C(\C#N)C(=O)N2COCC2(C)C)cc1	-28%	-26	-20%	-1%	-5%	u
CC(Oc1ccccc1)c1ccnc2nc(N3CCOCC3)nn12 (stereo unspecified)	u	5	6%	39%	1%	-8%
O=C1CS/C(=N/N=C\c2ccn[nH]2)N1	-2%	9	1%	10µM*	u	-16%
O=C(N/N=C/c1ccc([N+](=O)[O-])o1)c1ccc(O)cc1	2.9µM*	63	2.9µM*	11µM*	13µM*	-20%
Nc1ccc(O)c(-c2nc3ccccc3s2)c1	16µM*	-7	13µM*	u	-17%	u
COc1cccc(/C=N/NC(=O)CNC(=O)c2ccco2)c1O	8.2µM*	77	6.5µM*	1.6µM*	20µM*	8.2µM*
COc1ccccc1C(=O)NCCn1cc(SCC(=O)Nc2cc(C)on2)c2ccccc21	u	u	-27%	u	-14%	23µM*
O=C1CN(C(=O)/C=C/c2ccc(Br)cc2)CCN1	0%	-22	3%	-11%	22%	0%
CC(O)(COc1ccccc1)c1ccc2c(c1)CN(Cc1ccc3nsnc3c1)CCO2 (stereo unspecified)	-26%	x	-2%[9.04 µM]	x	x	x
COc1ccc(CN(C)S(=O)(=O)c2nnc(NC(=O)C(C)C)s2)cc1OC	10µM*	x	12µM*	x	x	x
O=C(Nc1ccc(-c2nc3c(ccc4ccccc43)o2)cc1)c1ccco1	18µM*	13	u	u	u	u
Cc1ccc(S(=O)(=O)Nc2ccc3c(c2)nc(CCN2CCCC2)n3C)cc1	u	-76*	u	-39%	-15%	-3%
COc1ccccc1Nc1cc(C(=O)NC2CCC(C)CC2)c2ccccc2n1 (stereo unspecified)	-22%	x	3%	x	x	x
CCC1CN(C(=O)NCc2ccc(F)cc2)c2cc(C)ccc2O1 (stereo unspecified)	u	0	u	10%	-5%	-6%
CC1CCCN(S(=O)(=O)c2cccc(C(=O)NCc3ccco3)c2)C1 (stereo unspecified)	u	-12	-3%	x	x	1%
COCc1ccc(O)c2ncccc12	4.6µM*	118	4.6µM*	6.3µM*	3.2µM*	u
S=C1NC=NC2N=CNC12 (stereo unspecified)	x	x	x	4%	8%	x

Assay outcomes from PubChem.
